# Assay results taken from the supplement of paper PMC6555819.
# Tested on: THRa homodimer (NR concentration 90 nM)
# Assay: PBM binding z-score (relative to random genomic background probes); higher = stronger binding; sequences stand for … in GC…GCGATTGACAGCGTAGAATGAAGG
# How it was run: (§1)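 Binding z-scores were set against random background probes. The data came from custom Agilent 4×180K protein-binding microarrays carrying double-stranded probes with 34-nt variable regions, incubated 1 h with ligand-free nuclear receptor dimers. Partner-specific antibodies detected binding, and scanned fluorescence was regression-normalized.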
row,Sequence,PBM binding z-score
1,ATATGTAGGTTAGATGGGGTCATTCAGACTAGGC,3.28
2,AATACAGGGTCTCTAGGCCAGAGTAGGTACGAAT,-0.0749
3,AGTCAAAGATCAGGACGAGGTAACGTAAAGCACG,1.16
4,GATTGTAGATCAAGGTTAAGAAAGACTAAGCTAA,-0.616
5,TCTATTAGTTGAAGGGCAAGCGACGAGTCCGTTT,0.0509
6,CCTTACGGCTCACTCCAGGTTATAGCATCGGAGT,0.628
7,CGTCCAGGGTCATAGGAGGTCAGTGAAGACAGAT,2.18
8,CCTTACGGGTCACTGACAGGTTACAGCATTTGGA,0.386
9,TAGCCTAGGTCATTGGGCCAGTTTAGTACGCATC,1
10,ATATGGAGGTTACATCCGGGTCATTCAGGCTATG,2.74
11,AGTCAGAGTTCAGGACGAGGTAACGTAAAGCACG,1.53
12,CAAACTAGGTAACAGAGGTCAAAGTCCGTGCGTA,1.95
13,GTACCAAGGTGAATAGGTCGTAGATGAGTAGGCG,0.42
14,CCTACTGGGCCAAGGTGATTGATCAGTCAAAGCA,-0.015
15,ATATGTAGGTTAGCTGGGGTCACTCAGACTAGGC,3.2
16,AATACAGCGTCACTAGGCCAGAGTAGGTACGAAT,-0.342
17,CCTAGCAGGCCAATCTGGGTCACTCCAGGCTTGA,0.312
18,GCATATAGGTAATACAAAGTGAAAGTCCGATTGT,-0.756
19,AGAATGAGGTTATACGCAGATCAGGGAAGAAAGT,0.465
20,CCAGACAGGTGAGAAGGAAACTCAGCCTCGATTA,0.13

row,Sequence,PBM binding z-score
1,GCAGACAGCTGAAACGCAGGTAACTCAGGGTGGC,-0.483
2,CGTCCAAGGTGATAGGAGGTCAGTGAAGACAGAT,1.51
3,TCTCGGAGGACGCGAAAGGTCAGAGCTCGACATC,0.235
4,CAAACTAGGTCACATAGGTCAAAGTCCGTGCGTA,1.78
5,ATCGAAAGGTCGAGATGAGTATAGAGAAAGGGAA,-0.434
6,TAGCCTAGGTCATGCGGGCTAGTATAGTGTCGGC,0.88
7,CCTACTGGCCCATTCAGAGGTCATTGATCATATG,1.71
8,CATACAGGGTGAGCTAGGCCAGAGTAGGGACGGC,0.182
9,AGAACGAGGGCACGCTGAATTGATAGCAGAGTAG,-0.215
10,CCTCAGAGGACAACAGGAGGTCAGAGCTGCCAGA,0.791
11,CAGCCTAGGGCAGGGCCAGTATAGGAGGAACGTT,-0.998
12,TCATATAGGTAAAAGCTAGGTGAAAGTCCGATCT,0.0247
13,CGGCCAAGGTCAGAGAGGTCAGTGAATGCCGAGT,2.42
14,GCTTACGGGTCAAGGGTTATAGCATGAATAGAAT,0.219
15,TCTCAGAGGACACGAAGGTCAGAGCTTTCCAGAG,0.738
16,TCGAGTAGGTTACCAATGGGGCCTTCAGCTTTCT,-0.919
17,ATACCAAGATGATCGTGAGGTCGTTGATACTAAC,1.81
18,CCTTACGGGTCACTCCTGGTTATAGCATCGGAGT,-0.0278
19,GCTGCTAGGTCAGGTTCGTCAGCTAACGGGTACG,0.323
20,TCTGCCAGGTCAACGATGGTCAGCTAATCTGCTA,1.7

# Tested on: VDR homodimer (NR concentration 270 nM)
# Assay: as above
# How it was run: as §1
row,Sequence,PBM binding z-score
1,ATATGTAGGTTAGATGGGGTCATTCAGACTAGGC,5.95
2,AATACAGGGTCTCTAGGCCAGAGTAGGTACGAAT,0.143
3,AGTCAAAGATCAGGACGAGGTAACGTAAAGCACG,-0.321
4,GATTGTAGATCAAGGTTAAGAAAGACTAAGCTAA,-0.0253
5,TCTATTAGTTGAAGGGCAAGCGACGAGTCCGTTT,1.23
6,CCTTACGGCTCACTCCAGGTTATAGCATCGGAGT,0.0912
7,CGTCCAGGGTCATAGGAGGTCAGTGAAGACAGAT,4.31
8,CCTTACGGGTCACTGACAGGTTACAGCATTTGGA,1.01
9,TAGCCTAGGTCATTGGGCCAGTTTAGTACGCATC,1.46
10,ATATGGAGGTTACATCCGGGTCATTCAGGCTATG,3.3
11,AGTCAGAGTTCAGGACGAGGTAACGTAAAGCACG,3.75
12,CAAACTAGGTAACAGAGGTCAAAGTCCGTGCGTA,4.49
13,GTACCAAGGTGAATAGGTCGTAGATGAGTAGGCG,0.204
14,CCTACTGGGCCAAGGTGATTGATCAGTCAAAGCA,-0.782
15,ATATGTAGGTTAGCTGGGGTCACTCAGACTAGGC,2.95
16,AATACAGCGTCACTAGGCCAGAGTAGGTACGAAT,-0.308
17,CCTAGCAGGCCAATCTGGGTCACTCCAGGCTTGA,-0.0635
18,GCATATAGGTAATACAAAGTGAAAGTCCGATTGT,-0.321
19,AGAATGAGGTTATACGCAGATCAGGGAAGAAAGT,0.945
20,CCAGACAGGTGAGAAGGAAACTCAGCCTCGATTA,-0.0277

row,Sequence,PBM binding z-score
1,GCAGACAGCTGAAACGCAGGTAACTCAGGGTGGC,-1.05
2,CGTCCAAGGTGATAGGAGGTCAGTGAAGACAGAT,0.846
3,TCTCGGAGGACGCGAAAGGTCAGAGCTCGACATC,0.581
4,CAAACTAGGTCACATAGGTCAAAGTCCGTGCGTA,3.91
5,ATCGAAAGGTCGAGATGAGTATAGAGAAAGGGAA,0.309
6,TAGCCTAGGTCATGCGGGCTAGTATAGTGTCGGC,0.2
7,CCTACTGGCCCATTCAGAGGTCATTGATCATATG,3.87
8,CATACAGGGTGAGCTAGGCCAGAGTAGGGACGGC,-0.497
9,AGAACGAGGGCACGCTGAATTGATAGCAGAGTAG,0.542
10,CCTCAGAGGACAACAGGAGGTCAGAGCTGCCAGA,1.29
11,CAGCCTAGGGCAGGGCCAGTATAGGAGGAACGTT,-0.621
12,TCATATAGGTAAAAGCTAGGTGAAAGTCCGATCT,-0.0504
13,CGGCCAAGGTCAGAGAGGTCAGTGAATGCCGAGT,5.9
14,GCTTACGGGTCAAGGGTTATAGCATGAATAGAAT,0.975
15,TCTCAGAGGACACGAAGGTCAGAGCTTTCCAGAG,1.62
16,TCGAGTAGGTTACCAATGGGGCCTTCAGCTTTCT,-0.944
17,ATACCAAGATGATCGTGAGGTCGTTGATACTAAC,2.77
18,CCTTACGGGTCACTCCTGGTTATAGCATCGGAGT,1.19
19,GCTGCTAGGTCAGGTTCGTCAGCTAACGGGTACG,2.58
20,TCTGCCAGGTCAACGATGGTCAGCTAATCTGCTA,0.359
